This is an account of results in PubChem BioAssay (NCI).

This is part of a sample that, as a whole, favours compounds with a hit. Of some 83,000 tested, about 20% had one in any assay.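 In brief: 96-well plates, 48 h treatment, single concentration, percent growth endpoint.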 Values without a mark were called inactive. The source made the active and inactive calls. How the source made its calls: active means growth percent below 10; inactive means the rest.

The first assay has as its system RPMI-8226 leukemia. The assay is described as follows: NCI-60 one-dose screen, 48 h (100 = growth as untreated, 0 = no growth, -100 = all killed). As to conditions: 10 µM unless noted.
Take `CCCCCCCCCCN1CCC(N2CCCCC2)CC1`: the growth was -44.8% (active).

Take `CCCCc1ccc(C(N)=O)nc1`: the growth is 88.6%.

Turning to `O=C(CN1CCN(c2ccc(Cl)cc2)CC1)N1CCN(c2nnc(-c3ccc(Cl)cc3)c(-c3ccc(Cl)cc3)n2)CC1`, the growth was 8.48% (active). Still for that read-out and setting: for `COc1ccc2c(=O)c(OC)c(-c3cc(OC)c(OC)c(OC)c3)oc2c1` the value was 92.6%; for `O=Nc1c2cccnc2n2nnc3ccc(Cl)cc3c12`, -63.1% (active). Same read-out and setting: then `CC(=O)/C(=C/c1ccc(Cl)cc1)C(=O)c1ccccc1`, with 34.8%.

In the case of `C[C@H]1C(=O)N2c3ccccc3[C@@]3(O)C[C@@H](n4cnc5ccccc5c4=O)C(=O)N1[C@@H]23`, the growth was 125%. Still for that read-out and setting: for `O=C(CN1CCN(c2ccc(Cl)cc2)CC1)N1CCN(c2nnc(-c3ccccc3)c(-c3ccccc3)n2)CC1` the value was -23.4% (active); for `CCCCCCCCCCCCC1CCCC(C)C1` (stereo unspecified), 99%; for `[N-]=[N+]=NCc1cccc(/C(O)=C/C(=O)C(=O)O)c1`, 90.7%. Same read-out and setting: then `COc1cccc(N2CCN(CC(=O)N3CCN(c4nnc(-c5ccc(Cl)cc5)c(-c5ccc(Cl)cc5)n4)CC3)CC2)c1`, with -37.2% (active).

Turning to `COc1ccc(C(=O)/C=C/c2ccc(C)cc2)cc1OC`, the growth was 18.9%. On to `CCOC(=O)c1cnc2c(C)cc(C)cc2c1NCCCN(C)C`, for which the growth was 7.09% (active). Same read-out and setting: then `CN(C)CCCNc1nn2c(=O)c3ccccc3nc2c2ccccc12`, with 48.8%; and `COc1cc(C(=O)c2cc3c(cc2C)OCO3)cc(OC)c1OC`, with 39.1%; and `Cc1cc(C(=O)Nc2ccc3cc(CN4CCOCC4)ccc3n2)c(C)n1-c1ccccc1`, with -21% (active). Still for that read-out and setting: for `Cc1sc2nc3c4ccccc4c(NCCCN(C)C)nn3c(=O)c2c1C` the value was -56.4% (active); for `CCN(CC)c1ccc(C(=C2C=CC(=[N+](CC)Cc3cccc(S(=O)(=O)O)c3)C=C2)c2ccc(N(CC)Cc3cccc(S(=O)(=O)O)c3)cc2)cc1`, -43.1% (active).

For `COc1ccc(N2CCN(CC(=O)N3CCN(c4nnc(-c5ccc(Cl)cc5)c(-c5ccc(Cl)cc5)n4)CC3)CC2)cc1`, the growth is -14.8% (active).

A further assay relates to OVCAR-8 ovarian. Described as above. As to conditions: 10 µM unless noted.
Consider `Cc1ccc(S(=O)(=O)N2CCN(C(=O)CSc3nc4ccc(C)cc4[nH]3)CC2)cc1`, for which the growth was 74.5%. Same read-out and setting: for `CCOc1cc(/C=C/C(=O)C(C(=O)/C=C/c2ccc(OC(=O)CNc3nc4ccccc4[nH]3)c(OCC)c2)C(=O)CNc2nc3ccccc3[nH]2)ccc1OC(=O)CNc1nc2ccccc2[nH]1` the value was 9.36% (active). Still for that read-out and setting: for `COc1ccc(CC(=O)Nc2nn3c(-c4cc(C(F)(F)F)cc(C(F)(F)F)c4)nnc3s2)cc1` the value was 65%; for `O=C(Nc1nc2ccc(OC(F)(F)F)cc2s1)c1ccc(F)cc1`, 17.8%; for `O=C(/C=C/c1ccc([N+](=O)[O-])cc1)c1ccc2c3c(cccc13)CC2`, 28.7%. Still for that read-out and setting: for `O=C(Nc1ccc(Cl)cc1)Nc1nc2ccc(OC(F)(F)F)cc2o1` the value was 85.4%.

On to `Clc1ccc2nc(CI)c(CI)nc2c1`, for which the growth is 93%.

For the molecule `FC(F)(F)c1cc(-c2nnc3n2N=C(N2CCCC2)CS3)cc(C(F)(F)F)c1`, the growth is 74.4%.

As for `Clc1ccc(C2c3ccccc3-c3nccn32)c(Cl)c1` (stereo unspecified), the growth is 84.1%. Still for that read-out and setting: then `COC(=O)c1c(NC(=O)CSc2nnnn2-c2ccc(OC)cc2)sc(C)c1C`, with 87%; and `O=[N+]([O-])c1ccc(NS(=O)(=O)c2ccc(Cl)c(Cl)c2)cc1`, with 79.2%. The same measure, in the same setting: for `O=C(O)C1CCN(S(=O)(=O)c2ccc(-c3ccccc3)cc2)CC1` the value was 81.4%; for `O=C1/C=C/[C@@H](O)[C@@H]2C[C@@H](O)C[C@H]2/C=C/CCC[C@H](CO)O1`, 35.4%; for `O=C1/C(=C/c2ccc(F)cc2)Cc2ccccc21`, 101%. On the same count and under the same terms, for `CCCCCCCCCCN1CCC(N2CCCCC2)CC1` the value was -1.39% (active). For the molecule `CCCCc1ccc(C(N)=O)nc1`, the growth is 107%. The same measure, in the same setting: then `O=Nc1c2cccnc2n2nnc3ccc(Cl)cc3c12`, with -26.8% (active). As to `CC(=O)/C(=C/c1ccc(Cl)cc1)C(=O)c1ccccc1`, the growth was 89.2%. The same measure, in the same setting: then `C[C@H]1C(=O)N2c3ccccc3[C@@]3(O)C[C@@H](n4cnc5ccccc5c4=O)C(=O)N1[C@@H]23`, with 91.7%; and `CCCCCCCCCCCCC1CCCC(C)C1` (stereo unspecified), with 102%. On the same count and under the same terms, then `[N-]=[N+]=NCc1cccc(/C(O)=C/C(=O)C(=O)O)c1`, with 79.4%; and `COc1cc(C(=O)c2cc3c(cc2C)OCO3)cc(OC)c1OC`, with 20.4%; and `Cc1cc(C(=O)Nc2ccc3cc(CN4CCOCC4)ccc3n2)c(C)n1-c1ccccc1`, with 4.27% (active).

For another assay, the system named is OVCAR-5 ovarian. Described as above. As to conditions: 10 µM unless noted.
As to `Cc1ccc(S(=O)(=O)N2CCN(C(=O)CSc3nc4ccc(C)cc4[nH]3)CC2)cc1`, the growth is 117%. Still for that read-out and setting: for `COc1ccc(CC(=O)Nc2nn3c(-c4cc(C(F)(F)F)cc(C(F)(F)F)c4)nnc3s2)cc1` the value was 96%; for `O=C(Nc1nc2ccc(OC(F)(F)F)cc2s1)c1ccc(F)cc1`, 43%. The same measure, in the same setting: for `O=C(/C=C/c1ccc([N+](=O)[O-])cc1)c1ccc2c3c(cccc13)CC2` the value was 89.8%; for `O=C(Nc1ccc(Cl)cc1)Nc1nc2ccc(OC(F)(F)F)cc2o1`, 95.9%; for `O=C(/C=C/c1c(-c2ccccc2)[nH]c2ccccc12)S(=O)(=O)c1ccccc1`, 100%. The same measure, in the same setting: for `Clc1ccc2nc(CI)c(CI)nc2c1` the value was 91%; for `FC(F)(F)c1cc(-c2nnc3n2N=C(N2CCCC2)CS3)cc(C(F)(F)F)c1`, 106%.

Consider `COC(=O)c1c(NC(=O)CSc2nnnn2-c2ccc(OC)cc2)sc(C)c1C`, for which the growth was 103%. On the same count and under the same terms, for `O=[N+]([O-])c1ccc(NS(=O)(=O)c2ccc(Cl)c(Cl)c2)cc1` the value was 113%; for `O=C1/C=C/[C@@H](O)[C@@H]2C[C@@H](O)C[C@H]2/C=C/CCC[C@H](CO)O1`, 52.8%. Still for that read-out and setting: then `COc1ccc(N2CCN(CC(=O)N3CCN(c4nnc(-c5ccccc5)c(-c5ccccc5)n4)CC3)CC2)cc1`, with 90.3%.

For the molecule `O=C1/C(=C/c2ccc(F)cc2)Cc2ccccc21`, the growth was 92.6%.

For the molecule `CCN(CC)CCOCC[C@H]1CC[C@H]2[C@@H]3[C@H](C)Cc4cc(OS(N)(=O)=O)ccc4[C@H]3CC[C@]12C`, the growth was -50.1% (active).

Regarding `COc1cc(-c2n[nH]nc2-c2ccccn2)cc(OC)c1OC`, the growth was 100%. On the same count and under the same terms, then `Cc1cc(C)c2c(N)c3cccc(C)c3nc2n1`, with -22.9% (active); and `Cc1c2oc3c(C)ccc(C(=O)OC(C)C4NC(=O)C(C(C)C)N(C)C(=O)CN(C)C(=O)C5CCCN5C(=O)C(C(C)C)NC4=O)c3nc-2c(C(=O)OC(C)C2NC(=O)C(C(C)C)N(C)C(=O)CN(C)C(=O)C3CCCN3C(=O)C(C(C)C)NC2=O)c(N)c1=O` (stereo unspecified), with 14.6%; and `N[C@H](CS)C(=O)O`, with 103%.

On to `CCCCCCCCCCN1CCC(N2CCCCC2)CC1`, for which the growth is 41.5%. On the same count and under the same terms, then `CCCCc1ccc(C(N)=O)nc1`, with 96.2%; and `O=C(CN1CCN(c2ccc(Cl)cc2)CC1)N1CCN(c2nnc(-c3ccc(Cl)cc3)c(-c3ccc(Cl)cc3)n2)CC1`, with 103%; and `COc1ccc2c(=O)c(OC)c(-c3cc(OC)c(OC)c(OC)c3)oc2c1`, with 101%. For `O=Nc1c2cccnc2n2nnc3ccc(Cl)cc3c12`, the growth is 94.9%. For the molecule `C[C@H]1C(=O)N2c3ccccc3[C@@]3(O)C[C@@H](n4cnc5ccccc5c4=O)C(=O)N1[C@@H]23`, the growth is 110%. Still for that read-out and setting: then `O=C(CN1CCN(c2ccc(Cl)cc2)CC1)N1CCN(c2nnc(-c3ccccc3)c(-c3ccccc3)n2)CC1`, with 86.4%; and `CCCCCCCCCCCCC1CCCC(C)C1` (stereo unspecified), with 105%. On the same count and under the same terms, for `[N-]=[N+]=NCc1cccc(/C(O)=C/C(=O)C(=O)O)c1` the value was 63.5%.

As for `COc1cccc(N2CCN(CC(=O)N3CCN(c4nnc(-c5ccc(Cl)cc5)c(-c5ccc(Cl)cc5)n4)CC3)CC2)c1`, the growth was 85.9%. Still for that read-out and setting: for `COc1ccc(C(=O)/C=C/c2ccc(C)cc2)cc1OC` the value was 90.1%; for `CCOC(=O)c1cnc2c(C)cc(C)cc2c1NCCCN(C)C`, 38.6%; for `CN(C)CCCNc1nn2c(=O)c3ccccc3nc2c2ccccc12`, 80.9%. On the same count and under the same terms, for `COc1cc(C(=O)c2cc3c(cc2C)OCO3)cc(OC)c1OC` the value was 43.1%; for `CCN(CC)c1ccc(C(=C2C=CC(=[N+](CC)Cc3cccc(S(=O)(=O)O)c3)C=C2)c2ccc(N(CC)Cc3cccc(S(=O)(=O)O)c3)cc2)cc1`, 68.2%; for `COc1ccc(N2CCN(CC(=O)N3CCN(c4nnc(-c5ccc(Cl)cc5)c(-c5ccc(Cl)cc5)n4)CC3)CC2)cc1`, 91.6%.
